A selection: hits, their analogues and other compounds. The true share with any hit is near 12%.
Marburg entry inh: qHTS for inhibitors of binding or entry into cells for Marburg Virus; Potency, µM (series often up to 37.8 µM), inactives show at the top dose activity change, negative = inhibition, usual class: inhibitors; hit rate 1.8% among 300,000; Marburg virus pseudotyped entry inhibition, cell reporter; calls by dose curve; tested in HEK293 cells; further: potency means the concentration at half of the fitted maximal effect; on the % scale 0 is the no-effect control and ±100 the full control effect
Shiga toxin inh: A qHTS for Small Molecule Inhibitors of Shiga Toxin; Vero cells, Shiga toxin protein synthesis inhibition reporter; inhibition, % at 38.7 µM; hit rate 9.2% among 290,000; AID 2315, 2010; in the data active means inhibition mostly above about 28%, no sharp cut-off; inactive means mostly below about 43%; further: 0% is about no effect
Cycloheximide cs: Cycloheximide Counterscreen for Small Molecule Inhibitors of Shiga Toxin. cell reporter, cycloheximide protein synthesis inhibition counterscreen. max response, %. hit rate 12% among 300,000. AID 2314, 2010; in the data active means max response mostly above about 13%, no sharp cut-off; inactive means mostly below about 14%; further: read at 38.3 µM for the half of the compounds with a filed dose; 0% is about no effect
LASV entry inh: qHTS for Inhibitors of binding or entry into cells for Lassa Virus. Lassa virus pseudotype entry inhibition, cell reporter. Potency, µM (series often up to 37.9 µM), without a hit: at the highest dose activity change, negative = inhibition, actives largely listed as inhibitors. hit rate 1.2% among 300,000. AID 540256, 2011; calls by dose curve; tested in HEK293 cells; further: potency means the concentration at half of the fitted maximal effect; on the % scale 0 is the no-effect control and ±100 the full control effect; nearly all actives have a fitted effect of over 50% in size
* marks the source's active call; other numbers are inactive results; i = inactive; u = inconclusive; x = no result shown; [ ] = dose if it differs, or a comment.

SMILES	Marburg entry inh	Shiga toxin inh	Cycloheximide cs	LASV entry inh
Cc1nnc(N/N=C/c2ccccc2O)n1N	u	31*	17*	u
Cc1ccc(-c2nc(P(=O)(c3ccccc3)c3ccccc3)c(N3CCOCC3)o2)cc1	10µM*	13	-6	u
COC(=O)c1cncc(C=Cc2c(C)cc(O)cc2C)c1	x	x	x	3.1µM*
O=C(NNc1cc(N2CCOCC2)nc(N2CCOCC2)n1)C12CC3CC(CC(C3)C1)C2	-1%	31	-4	-7%
COc1cccc(/C=N/n2c(=S)n(C)c3ccccc32)c1OC	9%	2	-2	2%
CCC(C(=O)OC)n1nnc2sc(-c3ccccc3)cc2c1=O (stereo not drawn)	11%[46.1 µM]	x	x	1%[46.1 µM]
CC(=O)c1cc(C#N)c(SCC(=O)OC(C)(C)C)nc1C	30%[46.1 µM]	20	19*	27%
CCOc1ccc2cc(C#N)c(SCC(=O)N3CCC(C)CC3)nc2c1	u	-5	1	u
O=[N+]([O-])c1ccc(NC(=S)N/C(=N/CS(=O)(=O)c2ccccc2)c2ccccc2)cc1	u	56*	28*	1%
CCOCCCNC(=O)c1c[nH]c2c(CC)cccc2c1=O	-8%[46.1 µM]	11	0	-5%
c1ccc(-c2cc(N3CCCCCC3)n[nH]2)cc1	-11%	151*	48*	6%
O=C(CN(Cc1ccc(F)cc1)C(=O)c1csnn1)NCc1ccc2c(c1)OCO2	-17%[46.1 µM]	-11	0	x
CCN(CC)c1ccc(CNc2nc3ccccc3n2C)cc1	x	44*	8	x
COc1ccc(-c2cc(C(=O)O)c(C)o2)cc1OC	u	-20	-7	u
CC1Cc2ccccc2N1C(=O)/C=C/c1cccc(F)c1 (stereo not drawn)	u	87*	45*	u
COC(=O)C1=C[C@@H](C(=O)OC)[C@@H]2C3=C(C(=O)[C@@]2(C)NC(=O)c2ccccc2)[C@H](C)[C@@H]2C(=O)N(Cc4ccccc4)C(=O)[C@@H]2[C@@H]3C1	x	2	0	x
Cc1ccccc1CC(=O)NCC1CCCCC1	0%[46.1 µM]	19	5	4%[46.1 µM]
N#Cc1ccc2c(c1)C[C@]1(c3ccsc3)OC3=C(C(=O)OC4(CCCCC4)C3)C2O1	x	i	9	x
C[C@H]1O[C@@H](O[C@H]2[C@@H](O)C[C@H](O[C@H]3[C@@H](O)C[C@H](O[C@H]4CC[C@@]5(C)[C@H](CC[C@@H]6[C@@H]5CC[C@]5(C)[C@@H](C7=CC(=O)OC7)CC[C@]65O)C4)O[C@@H]3C)O[C@@H]2C)C[C@H](O)[C@@H]1O	0.058µM*	-23	-7	0.21µM*
O=C(Nc1nc(N2C(=O)c3ccccc3C2=O)n(-c2ccccc2)n1)c1ccc(Cl)cc1	-4%	-7	2	2%
CC1Sc2ccc(S(=O)(=O)CCC(=O)NCc3ccc(Cl)cc3)cc2NC1=O (stereo not drawn)	x	-2	-1	x
C/C(=N\Nc1nc(C)cc(-c2ccccc2)n1)c1ccccc1	u	16	17*	u
Cc1cccc(C(=O)NC(=S)NCc2cccnc2)c1	14%	-8	1	0%
Cc1ccnc(NC(=O)COc2ccc3oc4c(c3c2)CCCC4)c1	u	66*	43*	13%
CCN1CCN(C(=O)Cn2ncc3c4ccccc4n(Cc4ccccc4F)c3c2=O)CC1	-34%[46.1 µM]	x	x	1%[46.1 µM]
SMILES	Marburg entry inh	Shiga toxin inh	Cycloheximide cs	LASV entry inh
CCOCCCNS(=O)(=O)c1ccc(-n2cnnn2)c(OC)c1	18%	11	9	3%
C=C1CCN(C(Cc2ccccc2)C(=O)O)S(=O)(=O)c2ccccc21 (stereo not drawn)	x	-7	-5	x
Cc1cccc(-n2ncc3c(N(C)Cc4ccccc4)ncnc32)c1	x	97*	57*	x
COc1ccc(CCC(=O)N2CCc3ccccc32)cc1	4%	133*	41*	0%
Cc1ccc(Sc2ncccc2C(N)=O)cc1	-8%[46.1 µM]	x	x	13%
Cc1cc(N)c2ccccc2[n+]1CCCCCCCCCCCCCC[n+]1c(C)cc(N)c2ccccc21	8.9µM*	x	x	x
CC(=O)N1CCN(S(=O)(=O)c2cccc(C(=O)Nc3ccc(C)cn3)c2)CC1	16%	77*	45*	-13%
COc1ccc(N2CCN(C(=O)c3cccc(NS(=O)(=O)c4cccc(F)c4)c3)CC2)cc1	23%[46.1 µM]	4	-2	-17%[46.1 µM]
O=c1oc2ccccc2nc1/C=C(\O)c1ccccc1	x	104*	63*	x
O=C1CCCN1CC1CCN(Cc2nc(CC3CC3)no2)CC1	1%[46.1 µM]	48*	11	u
Cc1ccc(NC(=O)Cn2c(=O)n(-c3ccc(CC(=O)NCC4CCCO4)cc3)c(=O)c3ccccc32)cc1 (stereo not drawn)	23%[46.1 µM]	x	x	24%[46.1 µM]
O=C(Nc1ccc(F)cc1)c1ccc(Br)c(S(=O)(=O)N2CCOCC2)c1	u	28	8	u
CC(=O)c1ccc(NC(=O)c2sc(-n3nc(C)c(Cc4ccccc4)c3C)nc2C)cc1	19%[46.1 µM]	x	x	-2%[46.1 µM]
CCn1cnc2c(cnn2-c2ccccc2)c1=O	16%	84	27	15%
FC(F)(F)c1cnc(Oc2ccc(-c3nnco3)cc2)c(Cl)c1	-13%	8	4	12%
O=C(NCC1CCCCC1)c1ccc([N+](=O)[O-])cc1	x	16	12	x
CNc1cccnc1C=NNC(N)=S	1.3µM*	x	x	0.63µM*
Cc1cc(C)cc(N2C(=O)NC(=O)/C(=C\C=C\c3ccco3)C2=O)c1	u	49*	13	u
Cc1cc(C)n(-c2ccc(C(=O)NC3CCCCC3)cc2)n1	u	40*	21	4%

From PubChem
